According to PubChem BioAssay (NCATS):
Records with an inconclusive call do not appear. The source made the active and inactive calls. Unless noted, calls come from the whole dose curve; as a rule, active = well fitted curve in either direction with a large enough effect (not every such curve was filed as active); inconclusive = small, poorly fitted or top-dose-only effect, or another doubt; inactive = flat fitted curve, though single readings scatter.

Tests used:
[1] = AP1 Signaling Pathway (AID 357); details: ME-180 AP-1-bla reporter, EGF-induced, beta-lactamase ratio, 5 h; at 17.2 µM (top of the series) unless noted;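 note: ME-180 reporter cells stimulated with EGF at its EC50 level; % is set by controls: 0 for no effect and ±100 for the full control effect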
Outline: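 Cells are seeded overnight, exposed to compound titrations and an EC50 level of EGF for 5 hours at 37 °C, then loaded with CCF4 dye for 2.5 hours. Beta-lactamase activity under the AP-1 element is read as a blue/green ratio.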

[2] = Stat Signaling Pathway (AID 446); details: ME-180 SIE beta-lactamase reporter, IL-6 stimulated, 5 h; at 17.2 µM (top of the series) unless noted;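 note: ME-180 cervical cancer cells given 40 pM IL-6 alongside compound; SIE-controlled beta-lactamase reporter measured as 460/530 nm FRET emission ratio; % is set by controls: 0 for no effect and ±100 for the full control effect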
Outline: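 ME-180 cells carrying a SIE-driven beta-lactamase reporter are stimulated with 40 pM IL-6 for 5 h at 37C in the presence of compound. The 460/530 nm FRET substrate ratio is read after 2.5 h at RT. Data are normalised to 300 pM IL-6 and to 125 nM JAK inhibitor controls.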

[3] = target: Glucocorticoid receptor (Homo sapiens) (UniProt P04150); test: GR-GFP Redistribution (AID 450;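 active = compounds whose dose series gives a full or clear partial fitted curve of increased nuclear translocation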; note: potency is the fitted concentration of half-maximal effect)
Chain of Glucocorticoid receptor (Homo sapiens) (P04150 whole entry, looked up, the tested form may be a part): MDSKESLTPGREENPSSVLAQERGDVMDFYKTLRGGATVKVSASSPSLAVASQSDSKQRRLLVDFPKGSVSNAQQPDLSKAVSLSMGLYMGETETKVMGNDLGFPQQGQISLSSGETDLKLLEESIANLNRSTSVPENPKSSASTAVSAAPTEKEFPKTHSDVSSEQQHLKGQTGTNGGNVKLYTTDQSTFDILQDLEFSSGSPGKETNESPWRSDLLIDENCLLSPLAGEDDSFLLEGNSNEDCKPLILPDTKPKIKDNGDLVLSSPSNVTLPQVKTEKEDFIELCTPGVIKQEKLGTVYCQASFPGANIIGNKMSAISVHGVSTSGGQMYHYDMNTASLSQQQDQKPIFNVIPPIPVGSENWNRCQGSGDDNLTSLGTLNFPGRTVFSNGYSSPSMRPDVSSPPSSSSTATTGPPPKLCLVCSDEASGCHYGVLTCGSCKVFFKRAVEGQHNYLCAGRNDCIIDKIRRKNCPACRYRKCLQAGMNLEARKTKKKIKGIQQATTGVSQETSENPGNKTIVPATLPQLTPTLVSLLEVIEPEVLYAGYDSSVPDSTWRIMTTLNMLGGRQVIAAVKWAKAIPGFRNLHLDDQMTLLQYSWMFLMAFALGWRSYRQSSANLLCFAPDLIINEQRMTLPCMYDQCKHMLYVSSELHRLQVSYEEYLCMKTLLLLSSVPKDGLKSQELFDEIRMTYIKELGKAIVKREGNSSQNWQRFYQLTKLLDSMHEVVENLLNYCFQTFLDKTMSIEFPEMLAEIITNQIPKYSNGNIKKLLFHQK

[4] = target: Glucocorticoid receptor (Homo sapiens) (UniProt P04150); test: GR-EFC Redistribution (AID 451; calls by dose curve; note: potency is the fitted concentration of half-maximal effect); details: CHO-K1 GR-EFC translocation, beta-gal luminescence, 2 h
Outline: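 CHO-K1 cells expressing nuclear EA and GR-ED fragments of b-gal; compounds titrated up to 46 uM final, 2 h at 37 C. GR nuclear translocation read as complemented b-gal luminescence after 1 h RT detection.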

[5] = target: Mitogen-activated protein kinase 10 (Mus musculus) (UniProt Q61831); test: JNK3 AlphaScreen Assay (AID 530);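 note: kinase came from lysate of stimulated human HepG2 cells; signal reports phosphorylation of biotinylated GST-cJun 1-79 at Ser73 with 10 µM ATP; % is set by controls: 0 for no effect and ±100 for the full control effect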
Outline: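 qHTS format: compounds tested as titrations against IL-1beta/TNF-alpha-activated HepG2 lysate JNK3 with biotin-GST-cJun substrate and 10 uM ATP at room temperature. Loss of anti-phospho-cJun AlphaScreen signal indicates inhibition.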

[6] = Confirmation and Secondary Assay for Modulators of Hemoglobin Beta Chain Splicing at IVS2 654 locus (AID 910; active = well fitted curve in the direction sought with a large enough effect; an effect the other way counts as inactive or inconclusive;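 note: HeLa cells stably carrying EGFP split by mutant beta-globin IVS2-654 intron; % of control where 0% means no effect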)
Outline: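 HeLa cells stably expressing EGFP interrupted by β-globin IVS2-654 intron, seeded overnight in Opti-MEM/2% FCS, then treated 2 days at 37 °C. Restored splicing read as total peak GFP intensity per well by laser scanning cytometry (488 nm excitation, 500–520 nm emission); 500 nM antisense PNA as control.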

[7] = Confirmation and Secondary Assay for Modulators of Hemoglobin Beta Chain Splicing at IVS2 705 locus (AID 930; active = well fitted curve in the direction sought with a large enough effect; an effect the other way counts as inactive or inconclusive;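 note: HeLa cells stably expressing the EGFP-705 splicing reporter; GFP fluorescence per well restored by corrected splicing of the IVS2-705 intron in EGFP; % of control where 0% means no effect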)
Outline: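 Fluorescence gain (488 nm laser, 500-520 nm PMT) reflects restored correct splicing of a mutant IVS2-705 intron inside EGFP in stably transfected HeLa cells after 2-day compound treatment.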

[8] = target: 3',5'-cyclic-AMP phosphodiesterase 4B (Homo sapiens) (UniProt Q07343); test: qHTS Assay for Inhibitors of PDE-IV (AID 607; active = well fitted activation curve with a large enough effect in the main read-out, with a control signal flat, not every such curve was filed as active; note: % of control where 0% means no effect)
Chain of 3',5'-cyclic-AMP phosphodiesterase 4B (Homo sapiens) (Q07343 whole entry, looked up): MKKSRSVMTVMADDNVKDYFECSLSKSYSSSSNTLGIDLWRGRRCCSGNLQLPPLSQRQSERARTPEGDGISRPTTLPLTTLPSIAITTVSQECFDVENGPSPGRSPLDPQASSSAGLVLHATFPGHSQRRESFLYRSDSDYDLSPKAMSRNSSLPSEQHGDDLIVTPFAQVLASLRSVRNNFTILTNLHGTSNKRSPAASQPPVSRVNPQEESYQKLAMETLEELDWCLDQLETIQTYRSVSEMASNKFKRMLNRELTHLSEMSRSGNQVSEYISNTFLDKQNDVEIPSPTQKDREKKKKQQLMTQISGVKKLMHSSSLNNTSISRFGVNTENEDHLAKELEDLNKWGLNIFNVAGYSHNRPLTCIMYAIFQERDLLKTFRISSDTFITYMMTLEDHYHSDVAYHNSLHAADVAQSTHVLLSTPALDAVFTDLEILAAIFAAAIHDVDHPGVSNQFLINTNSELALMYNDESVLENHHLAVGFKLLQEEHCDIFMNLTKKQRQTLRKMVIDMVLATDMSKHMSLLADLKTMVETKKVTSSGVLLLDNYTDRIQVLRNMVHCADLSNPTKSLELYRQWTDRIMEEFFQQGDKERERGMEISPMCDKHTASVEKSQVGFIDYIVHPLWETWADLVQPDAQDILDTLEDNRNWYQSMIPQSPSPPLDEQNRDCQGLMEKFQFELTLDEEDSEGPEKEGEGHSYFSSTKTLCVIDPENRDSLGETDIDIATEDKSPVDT
Outline: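 HEK293 ACTOne cells with CNG channel (1000/well), endogenous PDE4; membrane potential dye, compounds up to 22.9 uM final. Fluorescence Ex 535/Em 590; RO 20-1724 (100 uM final) as reference.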

[9] = qHTS Assay for Identification of Small Molecule Agonists for Hypoxia Response Element Signaling Pathway (AID 914; active = well fitted activation curve with a large enough effect in the signal ratio, with a control signal flat, not every such curve was filed as active; the % refers to the signal ratio; note: % of control where 0% means no effect); details: ME-180 HRE-bla reporter, beta-lactamase ratio, CoCl2, 17 h; activation: stronger effect = higher value
Outline: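 A beta-lactamase reporter under hypoxia response element control in ME-180 cells served as the system. Compound titrations plus EC50 CoCl2 ran 17 h at 37 degrees Celsius; AC50 values were fitted from %Activity.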

[10] = target: Guanine nucleotide-binding protein G(i) subunit alpha-1 (Homo sapiens) (UniProt P63096); test: qHTS Assay for Inhibitors of RGS12 GoLoco Motif Activity (Green Fluorophore) (AID 879; active = well fitted curve in the direction sought with a large enough effect; an effect the other way counts as inactive or inconclusive;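 note: 0% = labeled peptide with Gαi1 and full inhibition = labeled peptide alone without protein; negative values mean loss of peptide binding seen as reduced polarization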)
Chain of Guanine nucleotide-binding protein G(i) subunit alpha-1 (Homo sapiens) (P63096 whole entry, looked up): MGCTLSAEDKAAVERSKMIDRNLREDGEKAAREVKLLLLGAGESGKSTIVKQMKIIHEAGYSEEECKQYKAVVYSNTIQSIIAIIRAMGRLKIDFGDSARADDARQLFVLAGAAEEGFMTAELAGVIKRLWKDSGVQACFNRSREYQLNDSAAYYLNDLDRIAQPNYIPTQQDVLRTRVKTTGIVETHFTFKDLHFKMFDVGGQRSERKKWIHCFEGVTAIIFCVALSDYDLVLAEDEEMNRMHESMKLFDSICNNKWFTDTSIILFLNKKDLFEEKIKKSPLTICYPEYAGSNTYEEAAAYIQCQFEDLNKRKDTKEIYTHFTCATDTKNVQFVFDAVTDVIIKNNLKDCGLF
Outline: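 Fluorescence polarization assay: 50 nM Gαi1 with 10 nM FITC-labeled RGS12 GoLoco peptide in 10 mM Tris pH 7.5, 150 mM NaCl, 0.1 mM GDP, 0.05% NP40, 10 min at room temperature with compound.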

[11] = qHTS Assay for Identification of Small Molecule Antagonists for NFkB Signaling Pathway (AID 895; active = well fitted inhibition curve with a large enough effect in the signal ratio, with a control signal flat, not every such curve was filed as active; the % refers to the signal ratio; note: % is set by controls: 0 for no effect and ±100 for the full control effect)
Outline: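 ME-180 NFkB-bla cells (beta-lactamase under NFkB response element), plated overnight, treated with compound then 10 pM TNF alpha (about EC50) for 5 hrs at 37 C. LiveBLAzer FRET read at 460/530 nm emission, 405 nm excitation.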

[12] = qHTS Assay for Identification of Small Molecule Agonists for Thrombopoietin (TPO) Signaling Pathway (AID 917; active = well fitted curve in the direction sought with a large enough effect; an effect the other way counts as inactive or inconclusive; note: % is set by controls: 0 for no effect and ±100 for the full control effect)
Outline: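 Activators of TPO signaling were sought in murine Ba/F3 cells transfected with the human receptor, using a luciferase gene driven by the Glycoprotein IIb promoter; 24-hr compound exposure at 37 C alongside 26 pM TPO, in IL-3-free medium.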

[13] = target: Pyruvate kinase (Leishmania mexicana) (UniProt Q27686); test: qHTS Validation Assay for Inhibitors of Leishmania Mexicana Pyruvate Kinase (AID 945; active = well fitted curve in the direction sought with a large enough effect; an effect the other way counts as inactive or inconclusive;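 note: 0% = DMSO only neutral control wells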)
Chain of Pyruvate kinase (Leishmania mexicana) (Q27686 2-499 E452W): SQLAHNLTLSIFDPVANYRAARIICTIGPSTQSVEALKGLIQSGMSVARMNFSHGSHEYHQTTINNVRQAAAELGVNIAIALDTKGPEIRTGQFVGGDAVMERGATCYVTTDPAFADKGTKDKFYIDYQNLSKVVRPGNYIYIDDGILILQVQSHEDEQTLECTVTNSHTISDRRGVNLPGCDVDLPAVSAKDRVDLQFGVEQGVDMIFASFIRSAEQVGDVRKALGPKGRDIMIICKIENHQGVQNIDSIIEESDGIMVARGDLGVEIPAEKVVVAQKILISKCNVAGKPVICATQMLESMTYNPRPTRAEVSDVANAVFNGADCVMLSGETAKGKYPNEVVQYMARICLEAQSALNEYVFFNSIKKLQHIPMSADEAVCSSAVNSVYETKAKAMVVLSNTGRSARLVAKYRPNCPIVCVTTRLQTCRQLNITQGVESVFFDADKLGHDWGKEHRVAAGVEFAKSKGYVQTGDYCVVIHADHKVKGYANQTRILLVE
Outline: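 Compounds are tested as eight-point concentration series. Reactions contain 0.2 nM LmPYK E451W, 0.5 mM PEP, 0.1 mM ADP, 7 mM MgCl2 and 50 mM KCl at pH 7.2, run 1 h at room temperature, then read by PKLight luminescence.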

[14] = target: Pyruvate kinase PKM (Homo sapiens) (UniProt P14618); test: qHTS Assay for Activators of Human Muscle Pyruvate Kinase (AID 954; active = well fitted curve in the direction sought with a large enough effect, not every such curve was filed as active;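 note: 0% = uninhibited enzyme and -100% = no enzyme or full thiadiazolimine inhibition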)
Chain of Pyruvate kinase PKM (Homo sapiens) (P14618 whole entry, looked up): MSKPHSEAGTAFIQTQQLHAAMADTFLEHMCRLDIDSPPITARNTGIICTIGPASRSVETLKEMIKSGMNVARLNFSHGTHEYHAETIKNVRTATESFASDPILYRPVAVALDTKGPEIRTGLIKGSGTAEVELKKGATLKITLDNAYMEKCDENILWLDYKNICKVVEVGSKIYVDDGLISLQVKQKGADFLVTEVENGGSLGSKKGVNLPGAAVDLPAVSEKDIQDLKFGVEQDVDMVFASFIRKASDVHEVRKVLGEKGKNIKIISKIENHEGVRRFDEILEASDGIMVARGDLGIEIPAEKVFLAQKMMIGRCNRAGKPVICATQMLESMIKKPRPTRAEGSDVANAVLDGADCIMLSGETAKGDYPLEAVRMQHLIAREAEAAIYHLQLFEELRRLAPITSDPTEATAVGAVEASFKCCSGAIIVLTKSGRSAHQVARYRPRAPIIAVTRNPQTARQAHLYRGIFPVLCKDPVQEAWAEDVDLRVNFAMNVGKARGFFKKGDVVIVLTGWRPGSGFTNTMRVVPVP
Outline: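 Purified human PKM2 (0.1 nM) with 0.5 mM PEP (Km) and 0.1 mM ADP in 50 mM imidazole pH 7.2, KCl, MgCl2, 1 h at room temperature; ATP formed read by coupled luciferase luminescence. Normalized to no-enzyme/110 uM thiadiazolimine inhibition; 0.3 nM enzyme column for activation.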

[15] = target: Alpha-galactosidase A (Homo sapiens) (UniProt P06280); test: Counterscreen for Glucocerebrosidase Inhibitors: qHTS Assay for Human alpha-Galactosidase at pH 4.5 (AID 992; active = well fitted curve in the direction sought with a large enough effect; an effect the other way counts as inactive or inconclusive; note: 0% is about no effect)
Chain of Alpha-galactosidase A (Homo sapiens) (P06280 whole entry, looked up): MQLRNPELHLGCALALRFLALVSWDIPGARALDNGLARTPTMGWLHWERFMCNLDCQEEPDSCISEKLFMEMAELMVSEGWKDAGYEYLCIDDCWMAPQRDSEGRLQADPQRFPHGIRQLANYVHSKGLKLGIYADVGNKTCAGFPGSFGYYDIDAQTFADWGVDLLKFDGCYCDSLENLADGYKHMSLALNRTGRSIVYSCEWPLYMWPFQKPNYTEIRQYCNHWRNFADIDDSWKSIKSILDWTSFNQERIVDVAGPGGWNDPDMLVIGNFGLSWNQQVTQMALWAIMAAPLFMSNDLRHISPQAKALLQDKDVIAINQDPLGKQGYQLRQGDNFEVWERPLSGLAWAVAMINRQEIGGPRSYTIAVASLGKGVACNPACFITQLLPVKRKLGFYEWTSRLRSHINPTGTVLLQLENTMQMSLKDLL
Outline: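 Human enzyme (2 nM) with 80 uM 4-methylumbelliferyl alpha-D-galactopyranoside in 50 mM citric acid, 0.005% Tween-20, pH 4.5, 20 min at room temperature. Compounds 0.7 nM–77 uM; fluorescence Ex 365/Em 440 after pH 10 stop; AC50 from Hill fits.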

[16] = target: alpha-glucosidase (Oryza sativa, rice) (UniProt Q653V4); test: Counterscreen for Glucocerebrosidase Inhibitors: qHTS Assay for Rice alpha-Glucosidase at pH 5.0 (AID 997; active = well fitted curve in the direction sought with a large enough effect; an effect the other way counts as inactive or inconclusive;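 note: 0% = full activity with enzyme and -100% = basal without enzyme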)
Outline: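 Rice alpha-glucosidase (4 nM final) with 400 uM 4-methylumbelliferyl-alpha-D-glucopyranoside in citrate buffer pH 5.0, 20 min at room temperature, stopped at pH 10; fluorescence 365/440 nm, compounds 0.7 nM–77 uM, AC50 from Hill fits.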

Cc1cccc(CNc2ccnc(-c3ccc(N(C)C)cc3)n2)c1
inactive: activity change, negative = inhibition [1] -16% [at 7.69 µM] | activity, negative = inhibition [2] -22.6% [at 7.69 µM] | Potency [3] > 46 µM | Potency [4] > 46 µM | Potency [5] | Potency [6] | Potency [7]

CCCCc1nc(NCC2CCCO2)c(C#N)c2c1COC(C)(C)C2 (stereo unspecified)
inactive: activity change, negative = inhibition [1] -26.3% | activity, negative = inhibition [2] 1.02% | Potency [3] > 20.6 µM

COc1ccc(Nc2cc(C)nc3ccccc23)cc1
inactive: activity change, negative = inhibition [1] 10.5% | activity, negative = inhibition [2] 5.77% | Potency [3] > 20.6 µM

CC(C)Cc1nc(N2CCCCC2)c(C#N)c2c1CCC2
inactive: activity change, negative = inhibition [1] 28.8% | activity, negative = inhibition [2] 9.01% | Potency [3] > 20.6 µM

CCOC(=O)C1=C(C)NC(C)=C(C(=O)OC)[C@@H]1c1cccc(Cl)c1Cl
inactive: activity change, negative = inhibition [1] -13.1% | activity, negative = inhibition [2] -13.3% | Potency [3] > 20.6 µM | Potency [4] > 20.6 µM | Potency [5]

C[N+](C)(C)[C@@H](C1=CCCC1=O)c1ccccc1
inactive: activity change, negative = inhibition [1] 3.55% [at 7.69 µM] | activity, negative = inhibition [2] -12.6% [at 7.69 µM] | Potency [3] > 46 µM | Potency [4] > 9.22 µM | activity change, negative = inhibition [5] 5.46% [at 11.4 µM] | Potency [8] | activation [9] -1.62%

CC(=O)O[C@@H]1[C@H]([N+]2(C)CCCCC2)C[C@@H]2[C@@H]3CC[C@@H]4C[C@@H](OC(C)=O)[C@H]([N+]5(C)CCCCC5)C[C@@]4(C)[C@H]3CC[C@]21C
inactive: activity change, negative = inhibition [1] 13.6% [at 38 µM] | activity, negative = inhibition [2] 18.1% [at 38 µM] | Potency [3] > 46 µM | Potency [4] > 46 µM | Potency [5] | Potency [8] | outcome [10] | Potency [11] | Potency [12] | Potency [13] | outcome [14] | outcome [15] | outcome [16]
